From PubChem BioAssay
Only some compounds are listed: those with a hit (about 14% of all), similar ones and a draw of the others.
HADH2 inhib – blocks human hydroxyacyl-CoA dehydrogenase type II; recombinant HADH2, NADH fluorescence, beta-hydroxybutyryl-CoA; Potency, µM (highest dose often 57.1 µM), actives largely listed as inhibitors; 73,000 compounds, 3.4% hits; AID 886; also: nearly all actives have a fitted effect of over 60% in size
Target sequence (Q99714 whole entry, looked up, one chain of several): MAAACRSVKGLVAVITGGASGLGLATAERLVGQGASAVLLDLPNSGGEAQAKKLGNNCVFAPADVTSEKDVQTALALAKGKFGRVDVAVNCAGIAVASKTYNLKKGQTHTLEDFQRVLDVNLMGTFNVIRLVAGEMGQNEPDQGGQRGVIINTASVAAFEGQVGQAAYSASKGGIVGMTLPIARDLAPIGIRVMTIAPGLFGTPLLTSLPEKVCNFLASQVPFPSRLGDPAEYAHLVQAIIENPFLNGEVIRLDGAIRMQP
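Read-out: 360 nm excitation, 450 nm emission, kinetic over 4 min. Conditions: His-tagged human HADH2 20 nM, pH 9.0 Tris with Tween-20, 1 mM NAD+, 90 uM beta-hydroxybutyryl-CoA.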
4-MU autofl – compound fluoresces in the 4-MU spectral region | max dye-equivalent concentration, M | 59,000 compounds, 11% hits | AID 589 | compound autofluorescence, 340/450 nm, 4-MU equivalents; active compounds read high; in the data active = max dye-equivalent concentration above about 10 nM; inconclusive = mostly about 1.1 nM to 9.6 nM
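Intrinsic fluorescence at 340/450 nm (ex/em) was read after 15 min at room temperature in pH 8.0, 100 mM Tris. Each compound concentration expressed as 4-MU-equivalent concentration from a six-point 4-MU standard series on each plate.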
CRE Fsk mod – modulators of forskolin-stimulated CRE signaling in CHO cells; AID 662; Potency, µM (top dose mostly 38.2 µM), actives largely listed as activators; 71,000 compounds, 2.5% hits; CHO CRE-bla reporter (cAMP response element driving beta-lactamase), forskolin EC10, beta-lactamase ratio; active = well fitted activation curve with a large enough effect in the signal ratio, with a control signal flat, not every such curve was filed as active; inconclusive = small, poorly fitted or top-dose-only effect, or effect the other way, or a change in a side signal; the % refers to the signal ratio
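AC50 values, positive or negative, reflect shifts in EC10 NKH 477-induced CRE-bla reporter activity in CHO cells. Incubation lasted 3 h at 37 °C before CCF4 substrate (2 h, room temperature) and ratiometric 460/530 nm reading.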
HSD17B inh – HSD17B dehydrogenase inhibition; recombinant HSD17B10, NADH fluorescence kinetic; Q99714; AID 893; Potency, µM (titrated, usually from 57.1 µM), hits mostly inhibitors; 75,000 compounds, 7.6% hits;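 also: the protocol describes HADH2 (HSD17B10) and not the HSD17B4 of the title; nearly all actives have a fitted effect of over 70% in size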
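20 nM HADH2, pH 9.0 Tris/Tween; cpd preinc 15 min RT; start w/ 1 mM NAD+ + 90 uM b-hydroxybutyryl-CoA; kinetic fluor ex360/em450 q30s x 4 min; delta last-first.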
AID923 – qHTS Assay for Allosteric/Competitive Inhibitors of Caspase-1: Spectroscopic Profiling in AFC Spectral Region. compound fluorescence, AFC spectral region (405/520 nm). Potency, µM (highest dose often 57.5 µM), most hits filed as activators. 75,000 compounds, 1.1% hits. AID 923, 2007
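Titrations up to 57 uM read every 20 sec for 3 min (405/520 nm) with 50 nM caspase 1 and 5 uM Ac-WEHD-AFC, pH 7.5 HEPES buffer. Fluorescence-vs-time intercept gave baseline, scaled against on-plate AFC standard.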
A350 fluor – compound fluoresces in the Alexa 350 spectral region; Compound autofluorescence, 340/450 nm, Alexa 350 dye-equivalents; active compounds read high; 59,000 compounds, 11% hits; max dye-equivalent concentration, M; in the data active = max dye-equivalent concentration above about 10 nM; inconclusive = mostly about 1.1 nM to 9.6 nM
Large screens that a line does not name were inactive; ! = a repeat was not active. Unless noted, calls follow the shape of the dose curve; as a rule, active = well fitted curve in the direction sought with a large enough effect; inconclusive = small, poorly fitted or top-dose-only effect, or another doubt; inactive = no such curve, though single readings can be large; an effect the other way counts as inactive or inconclusive.

CN(C(=O)C1CCOC1)c1nnc(-c2ccccn2)s1 (stereo unspecified)	none
N[C@H](CCCC(=O)O)C(=O)O	A350 fluor inconclusive
CC1=C(/C=C/C(C)=C/C=C/C(C)=C\C=O)C(C)(C)CCC1	CRE Fsk mod inconclusive (no result: 4-MU autofl, A350 fluor)
CCN(CC)CCCn1c(C)cc2c(c1=O)C(c1cc(OC)c(OC)cc1OC)C(C#N)=C(N)O2 (stereo unspecified)	4-MU autofl 1.3e-08M, A350 fluor 1.6e-08M
COc1ccc(-c2nc(C#N)c(NCc3ccc(F)cc3)o2)cc1OC	HADH2 inhib inconclusive, 4-MU autofl inconclusive, CRE Fsk mod 3.98µM, HSD17B inh 31.6µM, A350 fluor inconclusive
O=C(O)c1cc2ccccc2c(Cc2c(O)c(C(=O)O)cc3ccccc23)c1O	none (no result: HSD17B inh)
CCN1C(=O)[C@H]2[C@H]3[C@H](O)[C@H](O)C/C(=N/NC(=O)OCc4ccc(OC)cc4)[C@H]3CC[C@@H]2C1=O	none (no result: 4-MU autofl, CRE Fsk mod, A350 fluor)
CN(C)CCCCl	none (no result: 4-MU autofl, A350 fluor)
Cc1ccc(C(N)=Nc2ccccc2)cc1	none
CCCN1CCN(CCCNC(=O)c2cc3c(=O)n(C)c4ccccc4c3n2C)CC1	HSD17B inh 25µM (no result: 4-MU autofl, A350 fluor)
CCCCCn1c(CN2CCN(c3cccc(Cl)c3)CC2)nc2c1c(=O)[nH]c(=O)n2C	CRE Fsk mod 12.6µM
CCN1CCN(Cc2c(O)ccc3c(=O)c(-c4ccccc4OC)coc23)CC1	HADH2 inhib inconclusive, 4-MU autofl 6.9e-07M, HSD17B inh 31.6µM, A350 fluor 4.94e-07M
c1csc(-c2ncc3ccccn23)c1	HADH2 inhib inconclusive, 4-MU autofl 5.2e-08M, A350 fluor 5.5e-08M
COc1ccc(-n2ncc3c(NCCCN4CCOCC4)ncnc32)cc1	HSD17B inh 32µM, A350 fluor inconclusive
O=C1CCCN1CCCNc1ncnc2c1cnn2-c1ccc(Cl)cc1	CRE Fsk mod 3.2µM, HSD17B inh inconclusive (no result: 4-MU autofl, A350 fluor)
COc1ccccc1Oc1coc2c(CN3CCN(C)CC3)c(O)ccc2c1=O	4-MU autofl 6.76e-07M, HSD17B inh 31.6µM, A350 fluor 9.48e-07M
O=C(OC1CCCCC1)c1ccc2c(c1)C1C=CCC1C(C(=O)O)N2 (stereo unspecified)	HADH2 inhib 6.31µM, HSD17B inh 2.51µM
CC(NC(=O)c1ccc(NS(C)(=O)=O)cc1)c1ccccc1 (stereo unspecified)	A350 fluor inconclusive
COc1ccc(N2C(=O)CC(n3c(CCCCO)nc4ccccc43)C2=O)cc1 (stereo unspecified)	none
CCc1cc2c(=O)c(-c3nc4ccccc4n3C)coc2c(CN2CCN(C)CC2)c1O	4-MU autofl 6.92e-08M, HSD17B inh 31.6µM, A350 fluor 7.24e-08M
COCc1nnc(NS(=O)(=O)c2ccccc2)s1	4-MU autofl inconclusive, A350 fluor inconclusive
O=C(OCc1cc(=O)n2cc(Br)ccc2n1)C1COc2ccccc2O1 (stereo unspecified)	4-MU autofl inconclusive, A350 fluor inconclusive
Nc1ccc(N=Nc2ccc(-c3ccc(O)cc3)cc2)c2ccc(S(=O)(=O)O)cc12	HADH2 inhib 5.01µM, HSD17B inh 3.16µM
Nn1nnc2ccccc21	none
CCOC(=O)/C=C1\CC(=O)Nc2nonc2N1	none (no result: 4-MU autofl, A350 fluor)
Cn1cc(/C=N/n2cnc3scc(-c4ccc(Cl)cc4)c3c2=O)c2ccccc21	4-MU autofl 3.3e-08M, CRE Fsk mod 1µM, HSD17B inh inconclusive, A350 fluor 3.24e-08M
N#Cc1nc(-c2cccs2)oc1NCc1ccco1	HADH2 inhib inconclusive, 4-MU autofl 1.5e-06M, HSD17B inh 25.1µM, A350 fluor 1.89e-06M
Cc1ccc(C)c(C(=N)c2ccccc2Cc2ccccc2)c1	none
CC1=C(C(=O)OCc2ccccc2)C(c2ccccn2)c2c(n(C)c(=O)n(C)c2=O)N1 (stereo unspecified)	4-MU autofl 3.4e-08M, A350 fluor 3.9e-08M
Cc1ccc(CNc2oc(-c3cccs3)nc2C#N)cc1	4-MU autofl 3.22e-07M, CRE Fsk mod inconclusive, HSD17B inh 25.1µM, A350 fluor 4.51e-07M
CSc1ccccc1NC(=O)COc1ccc(S(=O)(=O)N2CCCC2)cc1	CRE Fsk mod inconclusive
COc1ccc(NC(=O)C2CC(c3ccc(OC)c(OC)c3)=NO2)cc1OC (stereo unspecified)	4-MU autofl 2.45e-08M, CRE Fsk mod inconclusive, HSD17B inh inconclusive, A350 fluor 2.57e-08M
N#Cc1nc(COc2ccccc2F)oc1NCc1ccc(F)cc1	none (no result: 4-MU autofl, A350 fluor)
O=C(O)CCCC(=O)Nc1ccc(Br)cc1C(=O)O	none
O=c1n(CCCN2CCN(c3cccc(Cl)c3)CC2)nc2ccccn12	HADH2 inhib inconclusive, 4-MU autofl 3e-08M, HSD17B inh 25µM, A350 fluor 3.3e-08M
CCOCc1nnc(NS(C)(=O)=O)s1	4-MU autofl 4.2e-08M, A350 fluor 4.1e-08M
Cc1ccc(CNC(=O)c2cn(C3CCCC3)c(=O)c3c2c2ccccc2n3C)o1	4-MU autofl 5.4e-08M, CRE Fsk mod inconclusive, HSD17B inh 25.1µM, A350 fluor 4.68e-08M
O=C(OCCNC(=O)c1cc2ccccc2oc1=O)c1cccnc1	HADH2 inhib inconclusive, 4-MU autofl 1.95e-08M, HSD17B inh inconclusive, A350 fluor 1.81e-08M
CCn1c(/C(C#N)=C(\O)CCc2ccccc2)nc2ccccc21	CRE Fsk mod inconclusive
CCn1c(=O)c2cc(C(=O)Nc3cc(C)on3)sc2c2ccccc21	HSD17B inh inconclusive (no result: 4-MU autofl, A350 fluor)
COc1ccc(CNc2oc(COc3ccc(Cl)cc3)nc2C#N)cc1	none (no result: HADH2 inhib, CRE Fsk mod, HSD17B inh, AID923)
COc1ccc(-c2oc3ncn(CCN4CCOCC4)c(=N)c3c2-c2ccc(OC)cc2)cc1	HADH2 inhib inconclusive, 4-MU autofl 1.7e-08M, CRE Fsk mod 0.25µM, A350 fluor 1.9e-08M
Cc1nn(-c2ccc(Cl)cc2)c2sc(C(=O)N3CCN(C(=O)c4ccco4)CC3)cc12	none
CCn1c(SCC(=O)N2CCCC2)nc2c1c(=O)n(C)c(=O)n2C	CRE Fsk mod inconclusive
COc1ccc(-c2csc3ncnc(NCCN4CCOCC4)c23)cc1	none
COc1cc(C2C(C#N)=C(N)Oc3cc(C)n(CCc4ccccc4)c(=O)c32)cc2c1OCO2 (stereo unspecified)	4-MU autofl 3.5e-08M, A350 fluor 4.1e-08M (no result: HADH2 inhib, CRE Fsk mod, HSD17B inh, AID923)
CC(NC(=O)c1ccccc1NS(C)(=O)=O)c1ccccc1 (stereo unspecified)	HADH2 inhib inconclusive, 4-MU autofl 1.88e-08M, HSD17B inh 25.1µM, A350 fluor 2.06e-08M
CCOC(=O)CC1=C(C(=O)OCC)C(c2ccc(C)o2)C(C#N)=C(N)O1 (stereo unspecified)	4-MU autofl inconclusive, HSD17B inh inconclusive, A350 fluor inconclusive
COc1ccc(S(=O)(=O)Nc2ccccc2C(=O)O)cc1	HSD17B inh inconclusive (no result: 4-MU autofl, CRE Fsk mod, A350 fluor)
C/C=C/OC(=O)NC(c1cccc(C)c1)[C@@]1(C(=O)OCC)CCCC1=O (stereo partly specified)	none (no result: 4-MU autofl, CRE Fsk mod, A350 fluor)
O=C(O)C1Nc2c(O)cccc2C2C=CCC12 (stereo unspecified)	HADH2 inhib 12.6µM, CRE Fsk mod inconclusive, HSD17B inh 7.94µM
O=C(O)CSc1nnc(C2CC2)n1-c1ccccc1	HADH2 inhib inconclusive, HSD17B inh 0.4µM
COC(=O)c1ccccc1NC(=O)c1noc2c1CC(C(C)(C)C)CC2 (stereo unspecified)	none
